Assay outcomes (PubChem BioAssay)
Sampled rows, rich in hits. Any-hit rate of the full collection: about 2.3%.
M1 antag = blocks human M1 muscarinic receptor | AID 588852 | inhibition, % at 3 µM | CHO-K1 hM1, Fluo-8 calcium fluorescence, ACh EC80 antagonist | actives 1.3% (n = 360,000) | P11229;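 active means percent inhibition above its own plate's cutoff, namely the mean of that plate's compound wells plus 3 SD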;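 further: peak over basal fluorescence ratio during 140 s after agonist addition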
Target sequence (P11229 whole entry, looked up): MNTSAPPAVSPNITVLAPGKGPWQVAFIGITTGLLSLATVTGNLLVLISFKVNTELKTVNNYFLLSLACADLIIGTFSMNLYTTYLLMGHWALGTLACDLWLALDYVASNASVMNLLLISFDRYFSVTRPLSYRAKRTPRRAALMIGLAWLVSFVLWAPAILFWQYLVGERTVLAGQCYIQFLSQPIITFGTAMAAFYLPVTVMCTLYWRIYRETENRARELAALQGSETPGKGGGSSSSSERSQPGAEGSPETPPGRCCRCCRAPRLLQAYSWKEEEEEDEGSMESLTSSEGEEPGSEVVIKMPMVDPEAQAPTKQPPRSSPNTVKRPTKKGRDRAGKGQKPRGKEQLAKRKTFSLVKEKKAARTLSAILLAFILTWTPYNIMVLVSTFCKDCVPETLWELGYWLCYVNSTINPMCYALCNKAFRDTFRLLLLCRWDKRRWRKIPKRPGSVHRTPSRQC
CHRM1 PAM = positive allosteric modulators of human M1 muscarinic receptor | P11229 | CHO-K1 hM1, Fluo-8 calcium fluorescence, ACh EC20; 0% = ACh EC20, 100% = maximal ACh | activation, % at 3 µM | actives 0.088% (n = 360,000) | AID 588819; in the data active means activation above about 19%, passing the limit was not always enough
CHO-K1 Ca ag = nonselective activator or artifact in parental CHO-K1 cells; Fluo-8 calcium fluorescence; scaled to maximal ATP response, vehicle zero; activation, % at 3 µM; actives 0.48% (n = 360,000); AID 602248; in the data active means activation above about 15%;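 further: untransfected CHO-K1 host cells lacking M1 receptor as counterscreen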
CHO-K1 Ca antag = counter-screen for M1 antagonists: effect in parental CHO-K1 cells | AID 602250 | actives 0.6% (n = 360,000) | inhibition, % at 3 µM | ATP-induced calcium, Fluo-8 fluorescence;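 active means inhibition above a per-plate cutoff, the plate's mean sample inhibition plus 3 SD, cut at about 24% in these data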
M1 PAM parental = nonselective activator or artifact in parental CHO-K1 calcium assay; ATP EC20, Fluo-8 calcium fluorescence; 0% at ATP EC20, 100% at ATP max; actives 0.02% (n = 360,000); activation, % at 3 µM;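 active means activation above the run cutoff, the mean activation of all test compounds plus 3 SD, cut at about 40% in these data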;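 further: peak over basal fluorescence ratio in a 140 s read after ATP addition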
M1 ag = agonists of human M1 muscarinic receptor; CHO-K1 hM1, Fluo-8 calcium fluorescence, agonist mode; 0% DMSO, 100% acetylcholine EC100; activation, % at 3 µM; actives 0.33% (n = 360,000);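 active means activation above the run's mean compound activation plus 3 SD, cut at about 16% in these data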;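 further: peak over basal fluorescence ratio within a 140 s kinetic read after compound addition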
Of the large screens only hits and unclear results are named; the others gave an inactive call.

COc1ccc(-n2cc(-c3ccccc3)c3c(N4CCOCC4)ncnc32)cc1	M1 antag 40
COCc1cc(C)n(CC(=O)Nc2ccc(N3CCOCC3)cc2)c(=O)c1C#N	none
CCC(=O)Nc1nnc(Cc2ccccc2)s1	none
O=C(NC(=S)Nc1ccc(CN2CCOCC2)cc1)c1ccc(-c2cccc(Cl)c2)o1	M1 antag 58
Cc1ccc(C=Nc2cc([N+](=O)[O-])ccc2C)s1	CHO-K1 Ca antag 23.9
N#C/C(C(=O)NCc1ccccc1)=C1/N=C(NC(=O)c2ccco2)c2ccccc21	CHO-K1 Ca ag 17.0
COc1ccc(CNCCNC(=O)c2nonc2N)cc1OC	none
CC(C)Cc1ccc(-c2cc3nc(NCC4CC4)ccn3n2)cc1	none
CCN1CCN(CCC(=O)Nc2cc(OC)cc(OC)c2)CC1	none
Cc1ccc(C(C)(C)C)c(OCCN2CCCC2)c1	M1 antag 67
COc1ccc(C(=O)NNC(=O)c2ccc(C(C)(C)C)cc2)cc1	none
CN(C)c1ccc(-c2csc(C(O)c3ccc(F)c(F)c3)n2)cc1 (stereo not given)	M1 antag 42, CHO-K1 Ca ag 35, CHO-K1 Ca antag 24, M1 ag 42
CC(C)(C)n1nnnc1C(c1ccccc1)N1CCN(C/C=C/c2ccccc2)CC1 (stereo not given)	M1 antag 63
C[C@@H]1CN([C@H](C)CO)C(=O)Cc2cc(NC(=O)CCC(F)(F)F)ccc2O[C@@H]1CN(C)S(=O)(=O)c1ccccc1	none
O=Nc1c(O)n(Cc2cccc(C(F)(F)F)c2)c2ccccc12	M1 ag 19.1
CC1CCC(NC(=O)C2COc3ccccc3O2)CC1 (stereo not given)	none
COC(=O)c1cc(NC(=O)COC(=O)C2COc3ccccc3O2)cc(C(=O)OC)c1 (stereo not given)	none
CCCCOc1ccc(N2CC(C(=O)NCc3ccco3)CC2=O)cc1 (stereo not given)	none
O=C(Nc1cccc(NC(=O)c2ccccc2Cl)c1)c1ccc(F)cc1	CHO-K1 Ca antag 25
c1ccc(-c2csc3ncnc(NCCCN4CCOCC4)c23)cc1	none
Oc1cccc2ccc(N3CCOCC3)nc12	none
O=C(O)c1ccc2c(c1)SC1=NS(=O)(=O)CCN12	none
C#CCOCCOCCOCCNc1nc(N2CCN(C(=O)Cn3cc(CC(C)O)nn3)CC2)nc(N2CCN(C(=O)[C@H]([C@@H](C)CC)n3cc(CCCCN)nn3)CC2)n1 (stereo not given in full)	none
COc1cc(C2C(C#N)=C(N)N(Nc3ccccc3)C3=C2C(=O)CC(C)(C)C3)ccc1OCc1cccc(F)c1 (stereo not given)	CHO-K1 Ca antag 33
S=c1[nH]nc(CN2CCCC2)n1Cc1ccccc1	M1 antag 44, CHO-K1 Ca antag 34
O=C1NC[C@@H](CCCCN2C[C@H](Cc3ccc(O)cc3)N(CC3CCCCC3)C(=O)C2=O)N(CC2CCCCC2)C1=O	none (no result: M1 antag, CHRM1 PAM, M1 ag)
CCN1/C(=C/c2ccc3cc(C)ccc3[n+]2CC)Sc2cc(C)ccc21	M1 antag 67, CHO-K1 Ca ag 22, CHO-K1 Ca antag 43, M1 ag 26
Nc1ccc2nc(CCc3ccccc3)[nH]c2c1	none
CCOC(=O)c1ccccc1-n1c(C)cc(C2N=C(N)Nc3nc4ccccc4n32)c1C (stereo not given)	M1 antag 81
COc1ccc(CCC(C)NC2C3CC4CC(C3)CC2C4)cc1 (stereo not given)	M1 antag 98.7
COc1cc(C2C(C#N)=C(N)N(Nc3ccccc3)C3=C2C(=O)CC(C)(C)C3)ccc1OCc1ccccc1 (stereo not given)	none
Cc1ccccc1OCCC(=O)OCC(=O)c1c(N)n(CC(C)C)c(=O)n(C)c1=O	M1 antag 38.0, CHO-K1 Ca ag 15.2, CHO-K1 Ca antag 24.1
Cc1ccc(C)c(N2CCN(C(=O)CCNS(=O)(=O)c3ccc4c(c3)oc(=O)n4C)CC2)c1	CHO-K1 Ca ag 17
Cc1nnc2ccc(-c3cccc(NS(=O)(=O)c4ccccc4[N+](=O)[O-])c3)nn12	M1 antag 32
Cc1nc2nc(SCC(=O)NCCCN3CCCCCC3)nn2c(C)c1Cc1ccccc1Cl	M1 antag 100.2
CC(Cc1ccccc1)N1CCCC1=O (stereo not given)	none
CC(C)c1ccc(N=c2c([N+](=O)[O-])nn(-c3ccc4c(c3)OCCO4)n2O)cc1	M1 antag 38.5
CC(=O)c1ccc(NC(=S)NCCc2cccc(Cl)c2)cc1	CHO-K1 Ca ag 15.3
O=S1(=O)N=C(N(Cc2cccs2)c2ccc(O)cc2)c2ccccc21	none
